MPTP inh: inhibitors of mitochondrial permeability transition pore; isolated mouse mitochondria, Ca2+ swelling absorbance, 30 min; inhibition, % at 10 µM; 1.4% of 360,000 active; AID 602449;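 active = inhibition of 50% or more, scaled per plate between neutral and stimulator controls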;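 note: 0% = DMSO wells given calcium and 100% = 1 mM EGTA wells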
Calb FLC: C. albicans growth modulation with fluconazole; C. albicans CaCi-2 (fluconazole-resistant clinical isolate) + fluconazole, Alamar Blue growth, 48 h; growth inhibition, % (concentration not given with the values); 0.57% of 300,000 active; AID 1979;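 active = growth inhibition above about 58% in most replicates, limit read from the data, passing the limit was not always enough; inconclusive = exactly half the replicates above a set limit; inactive = most replicates below a set limit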;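 note: all wells also contain fluconazole at 8 µg/ml as a sub-toxic cotreatment; 0% = median of DMSO wells and 100% = median of geldanamycin control wells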
Mdm2 MdmX PPI: human Mdm2/MdmX binding inhibition | AID 485346 | inhibition, % at 8 µM | 3% of 330,000 active | SaOS-2 split-luciferase Mdm2/MdmX complementation, luminescence | O15151+Q00987;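 active = inhibition of at least 50% at 8 µM in the primary screen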
CSC inhib: blocks cancer stem cells; cancer stem cell-like cells viability, luminescence; inhibition, % at 7.5 µM; 1.1% of 300,000 active; in the data active = inhibition above about 75%; inconclusive = no clear call, values can overlap the other calls; tested in HMLE shEcad cells
Beta apoptosis: beta cell apoptosis inhibition. protection from apoptosis, % (concentration not given with the values). 0.8% of 300,000 active. INS-1E cytokine-induced death, ATP luminescence, 48 h; percent of positive-control rescue, neutral wells zero;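 active = Every replicate reaches about 75%, or at least half do and their mean reaches it too, limit read from the data; inconclusive = At least half of replicates reach the limit but their mean does not; inactive = Under half of replicates reach the limit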;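 note: 0% = cytokine-treated negative control wells and 100% = positive control rescue; higher means more ATP so stronger rescue from cytokine killing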
Mdm2 MdmX conf: human Mdm2/MdmX binding inhibition, confirmed. shares compounds with Mdm2 MdmX PPI. luminescent assay. inhibition, % at 8 µM. 55% of 10,000 active; in the data active = inhibition above about 40%
FLuc counter: counter-screen for Mdm2/MdmX inhibitors: full-length luciferase. shares compounds with Mdm2 MdmX PPI. SaOS-2 full-length luciferase counterscreen, luminescence. inhibition, % at 8 µM. 77% of 6,200 active;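 active = mean inhibition at 8 µM reaching about 37%, which flags the compound as non-specific, limit read from the data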;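 note: p53-null SaOS-2 cells with luciferase driven by a doxycycline-inducible promoter; compound on cells about two nights before reading with doxycycline added after day one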
Active calls of the source: *; ? = inconclusive; · = not tested or not shown. An excerpt weighted towards active compounds, which were near 4.8% of everything screened.

SMILES	MPTP inh	Calb FLC	Mdm2 MdmX PPI	CSC inhib	Beta apoptosis	Mdm2 MdmX conf	others
COC(=O)COc1ccc(S(=O)(=O)Nc2ccc3c(c2)OCO3)cc1Cl	4.7	-4.0	52.4*	8.1	-13.9	29.2
CCOC(=O)CSc1n[nH]c(=S)s1	1.3	-10.2	3.6	6.9	2.6	·
CC(C)(C)C(C(=O)NC1CCCC1)N1CCN(c2ncccc2C#N)CC1 (configuration not stated)	0.5	·	·	·	·	·
COc1ccc(CN2C(=O)Cc3c2nc(N)c2c(N)nc(N4CCCCC4)c(C#N)c32)cc1	·	-5.0	-6.0	·	-0.8	·
Cn1c(SCC(=O)NCc2ccc(F)cc2)nc2c([nH]c3ccccc32)c1=O	·	-2.3	75.3*	5.9	-1.3	-8.3
CC(OC(=O)c1ccc([N+](=O)[O-])s1)C(=O)NC1CCCCC1C (configuration not stated)	0.2	·	-7.5	·	4.7	·
O=C(NNC(=O)C(c1ccccc1)c1ccccc1)c1ccccn1	-1.2	-61.2	66.0*	27.1	70.2	66.2*	FLuc counter=41.5*
Cc1cc(O)ccc1-c1ccc2nncn2c1	-0.6	·	·	·	·	·
Cc1cc(C(=O)COC(=O)c2ccccc2O)c(C)n1CC1CCCO1 (configuration not stated)	0.3	·	93.7*	·	12.0	97.3*	FLuc counter=35.8
CN(C)c1ccc(NC2=C(Cl)C(=O)c3ccccc3C2=O)cc1	8.2	·	100.3*	147.1*	-20.9	98.8*	FLuc counter=1.9
COc1ccccc1C(=O)Nc1ccccc1SC(=O)c1ccccc1OC	4.6	-2.0	62.6*	58.2	29.3	39.9	FLuc counter=90.5*
CCCOc1ccccc1NC(=O)Nc1ccccc1Cl	13.8	14.5	12.2	-7.7	3.6	·
O=C1C=C(c2ccc3ccccc3c2)C[C@@H](c2ccc(F)cc2)C1	1.1	·	52.0*	30.0	2.7	-6.2
CN(C)C(=O)c1ccc2c(c1[N+](=O)[O-])C(=O)c1ccccc1C2=O	1.0	-3.4	14.1	4.7	28.7	·
COc1cc2nc(Nc3ccc(C)c(C)c3)nc(N)c2cc1OC	-2.2	-11.3	87.5*	9.4	6.4	17.6
CCCNC(=O)c1ccc(N2CCC3(CC2)CC(c2cccc(Br)c2)=NO3)c(NC(=O)c2ccc(Cl)c([N+](=O)[O-])c2)c1	1.1	2.3	60.6*	12.1	-1.1	12.2
CCc1cc2c3c(c1)C1(C(=O)N3C(C)(C)C=C2C)C(C#N)=C(N)Oc2[nH]c(=O)[nH]c(=O)c21 (configuration not stated)	0.0	-1.8	56.9*	-8.0	8.8	41.5*	FLuc counter=81.2*
COc1ccc(-c2csc(NC(=O)CCn3cnc4ccccc4c3=O)n2)cc1OC	-0.5	0.9	57.7*	-3.4	18.5	2.5
Cc1ccc(OCC(=O)Nc2ccc(O)c(-c3nc4ccccc4o3)c2)cc1	0.0	-2.6	91.7*	-7.7	6.8	46.9*	FLuc counter=108.3*
Cc1cccc(N(Cc2cc(=O)[nH]c3ccccc23)C(=O)CCl)c1	0.0	6.0	100.3*	104.7*	-16.0	100.2*	FLuc counter=56.1*
Cc1ccc(S(=O)(=O)N2c3ccccc3-c3c(ssc3=S)C2(C)C)cc1	3.4	-7.9	5.4	-4.5	-10.9	·
O=C(CSc1nc(=O)n(CCN2CCOCC2)c2c1CCCC2)Nc1cccc([N+](=O)[O-])c1	-1.3	2.0	-11.2	-11.0	·	·
CCn1c2ccccc2c2cnc(N=CN(C)C)c(C#N)c21	-1.4	25.4	75.6*	-6.8	-17.3	87.2*	FLuc counter=20.0
COCCN(Cc1nc2ccccc2c(=O)[nH]1)C(=O)COc1ccccc1-c1ccccc1	-1.1	·	53.2*	·	·	43.2*	FLuc counter=85.6*
Cc1nsc2nc3c(F)c(F)c(F)c(F)c3cc12	-0.4	-3.2	12.5	6.8	-5.4	·
Cc1ccc2c(c1)C1CN(C)CCC1N2Sc1ccccc1[N+](=O)[O-] (configuration not stated)	0.6	96.9*	61.1*	10.3	-5.2	40.2*	FLuc counter=62.0*
CC(C)NC(=O)C1(C)CN(S(C)(=O)=O)CC(=O)N1Cc1cccs1 (configuration not stated)	-0.9	·	·	·	·	·

Screens as filed in PubChem BioAssay.
